An excerpt weighted towards active compounds, which were near 2.1% of everything screened.
TDP43 rescue: inhibitors of TDP-43 toxicity in yeast | TDP-43 expressing yeast growth rescue, BacTiter-Glo, 24 h | Potency, µM (titrated, usually from 46.1 µM), actives largely listed as activators | hit rate 1.8% among 410,000; note: nearly all actives have a fitted effect of over 50% in size
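Yeast expressing TDP-43 (pregrown in raffinose, seeded at OD600=0.02 in galactose medium) exposed to compounds 24 hr at 30 deg C. Growth read by BacTiter-Glo luminescence; rescue of toxicity appears as increased signal.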
Abeta yeast res: A-beta toxicity reversal in yeast; yeast expressing A-beta42, growth rescue, OD600, 48 h; response scale: 0% DMSO, 100% iron-clioquinol control; Potency, µM (doses to about 46.1 µM), usual class: activators; hit rate 0.063% among 410,000; AID 1347071; note: nearly all actives have a fitted effect of over 55% in size
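Growth rescue measured by 600 nm absorbance after 48 h yeast culture at 30 C with compound. Values normalized between DMSO and an equimolar ferric chloride plus clioquinol control.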
aSyn yeast inh: inhibitors of alpha-synuclein toxicity in yeast | Yeast expressing alpha-synuclein, growth rescue, BacTiter-Glo, 24 h | Potency, µM (doses to about 46.1 µM), most hits filed as activators | hit rate 0.14% among 370,000 | AID 652106; note: nearly all actives have a fitted effect of over 65% in size
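Galactose-induced alpha-syn yeast (OD600=0.02, raffinose-pregrown) + pinned cpd, 24 hr, 30 deg C; growth by BacTiter-Glo luminescence. Growth restoration scores as activation.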
FUS yeast rescue: rescues growth of FUS-expressing yeast; S. cerevisiae FUS-expressing, growth rescue, OD600, 24 h; Potency, µM (top dose mostly 76.6 µM), actives largely listed as activators; hit rate 0.24% among 390,000; note: nearly all actives have a fitted effect of over 55% in size
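Galactose (2%) drives FUS expression in yeast precultured in raffinose; seeding density OD 0.005. Test compounds incubated 24hr at 30C and 99% humidity before absorbance at 600 nm was measured.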
Hits are given with their value; . = inactive; ? = inconclusive; / = not tested or not shown. Calls come from the whole dose curve; as a rule, active = well fitted curve in the direction sought with a large enough effect; inconclusive = small, poorly fitted or top-dose-only effect, or another doubt; inactive = no such curve, though single readings can be large; an effect the other way counts as inactive or inconclusive.

SMILES	TDP43 rescue	Abeta yeast res	aSyn yeast inh	FUS yeast rescue
Cc1noc(-c2ccc(N3CCCCC3)c([N+](=O)[O-])c2)n1	18µM	.	/	.
O=C(/C=C/c1ccco1)OCn1nnc2ccccc2c1=O	?	.	.	.
CC(=O)N(c1ccc(Cl)cc1)C1SC(=O)N(c2ccccc2)C1=O (stereo not given)	/	/	.	/
CC1CCN(C(=O)CSc2nc(-c3ccc(C(C)C)cc3)no2)CC1	17.8µM	.	/	.
CCn1c(=S)[nH]c2cc(Cl)ccc21	.	13µM	.	.
Cc1cscc1-c1ccc(C(=O)Nc2c(C)cccc2C)o1	14µM	.	.	.
CC(=O)c1cc(-c2cc(C(F)(F)F)cc(C(F)(F)F)c2)c(=O)n2c1CCC2	/	/	/	.
CC1CCN(C(=O)C2COc3ccccc3C2)CC1 (stereo not given)	?	.	/	.
c1ccc(-c2ccnc3nc(N4CCN(c5ccccc5)CC4)nn23)cc1	12.6µM	.	.	.
COc1ccccc1CC(=O)O/N=C(\N)c1ccccn1	?	.	.	.
COc1cc(CC(=O)Nc2cccc(SC)c2)cc(OC)c1OC	.	.	.	.
Cc1ccc(C)c(Oc2nnnn2-c2ccccc2)c1	11.2µM	.	.	.
Cc1ccc2c(C)c(C(=O)N3CCN(C4CCS(=O)(=O)C4)CC3)oc2c1C (stereo not given)	.	.	.	.
Cc1cc(/C=N/NC(N)=S)c(C)n1-c1ccc(Br)cc1	?	.	.	.
C[C@@H]1C(=O)N2N=Cc3cc4ccccc4cc3[C@H]2N2N=Cc3cc4ccccc4cc3[C@@H]12	/	/	/	.
CN(C)S(=O)(=O)Oc1ccc(Cl)cc1C(=O)Nc1cccc(C(F)(F)F)c1	.	.	.	.
O/N=C/c1ccc(OCc2ccccc2F)c(Cl)c1	?	.	.	.
O=C(c1cnc(Cl)c(Cl)c1)N1CCC(Cc2ccccc2)CC1	12.6µM	.	.	.
COc1cccc(C2=CC(c3ccccc3F)n3ncc(C(=O)Nc4ccc(F)cc4)c3N2)c1 (stereo not given)	22µM	.	/	.
Cc1ccc(Sc2c([N+](=O)[O-])ncn2C)cc1	10µM	.	.	.
COc1ccc2oc(C(=O)N3CCN(S(=O)(=O)c4ccc(F)cc4)CC3)c(C)c2c1	?	.	.	.
Cc1c(NC(=S)NC(=O)C(C)(C)C)cccc1[N+](=O)[O-]	14µM	.	.	.
COC1=Cc2c(ccc3ccc(=O)oc23)OC1(C)C	12.6µM	.	/	.
Cc1ccc2occ(CC(=O)Nc3c(C)cccc3C)c2c1	13µM	.	/	.
CN(Cc1ccccc1)C(=O)CSc1c2c(nc3ccc(Cl)cc13)CCCC2	20µM	.	/	?
SMILES	TDP43 rescue	Abeta yeast res	aSyn yeast inh	FUS yeast rescue
CCS(=O)(=O)c1nc2ccccc2n1CC(=O)Nc1ccccc1C(=O)OC	.	.	/	.
CC(C(=O)NCc1ccc2c(c1)OCO2)N1c2cccc3cccc(c23)S1(=O)=O (stereo not given)	12.6µM	.	.	.
COc1cc(CCC(=O)Nc2ccc(Cl)c(C(F)(F)F)c2)cc(OC)c1OC	.	.	.	/
O=C(CSc1nnc2ccc3ccccc3n12)Nc1ccccc1Cl	18µM	.	/	.
C=CCN1C(=O)C2(OCCCO2)c2cccc(C)c21	.	.	.	.
COc1ccc(C2C(C#N)=C(N)N(c3ccccc3)C3=C2C(=O)CCC3)cc1Cn1cc([N+](=O)[O-])cn1 (stereo not given)	.	.	.	25.1µM
Cc1cc(=O)oc2cc(OCCc3ccccc3)ccc12	13µM	.	.	.
O=C(CSc1nc(Cc2ccccc2)nc2ccccc12)c1ccc2c(c1)OCCO2	.	.	.	.
CCC(=O)Nc1ccccc1-c1nc2ccccc2n(CC(=O)c2ccc(Cl)cc2)c1=O	.	.	/	.
Cc1cc(C)c2c(CN3CCCCC3)cc(=O)oc2c1	.	.	.	.
N#Cc1ncc(C(F)(F)F)cc1Sc1ccc(N)cc1	14µM	?	.	.
CCN1C(=O)[C@H]2[C@@H](c3ccc(-c4ccc(Cl)c(Cl)c4)cc3)N[C@@](C)(C(=O)OC)[C@H]2C1=O	20µM	.	.	32µM
Cc1cc(C)c2c(CC(=O)NN(C)C)coc2c1	.	.	.	.
CC1(Cc2ccc(F)cc2)C(=O)Nc2c(Cl)cccc21 (stereo not given)	28µM	.	13µM	.
O=C(N(c1ccccc1)c1ccccc1)N(c1ccccc1)c1ccccc1	.	.	.	.
